High-throughput results (PubChem)
A selection: hits, their analogues and other compounds. The true share with any hit is near 4.1%.
hcDAF-12 act: activators of H. contortus DAF-12 nuclear receptor; HEK293 hcDAF-12 lit1-tk-luc reporter, luminescence; 0% DMSO, 100% Δ7-dafachronic acid; activation, % at 6.8 µM; 1.4% of 370,000 active; AID 652067;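 active = activation above the mean of all tested compounds plus 3 SD, cut at about 5.5% in these data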
hgDAF-12 ag: activates the H. glycines DAF-12 receptor ligand-binding domain; HEK293 GAL4-hgDAF12 UAS-luciferase reporter, agonist luminescence; normalized to butyrate control; activation, % at 6.8 µM; 1.8% of 370,000 active;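 active = activation above a cutoff set at the mean of all screened compounds plus 3 SD, cut at about 10% in these data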
DAX1 inh-1: DAX1 (NR0B1) inhibition, primary screen | 1.1% of 370,000 active | inhibition, % at 6.8 µM | HEK293T StAR-luciferase reporter, SF-1/DAX-1 repression relief | AID 652010;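 active = inhibition above the mean over all tested compounds plus 3 SD, cut at about 3.6% in these data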;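 also: higher inhibition means more luminescence from relief of DAX-1 repression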
DAX1 inh-2: inhibitors of human orphan nuclear receptor DAX1 (NR0B1). P51843. inhibition, % at 6.75 µM. HEK293 Gal4-DAX1 luciferase reporter, luminescence. 0.99% of 340,000 active;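 active = inhibition above the mean over all tested compounds plus 3 SD, cut at about 4.2% in these data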;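 also: inhibition shows as a rise in luminescence from relieved DAX1 repression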
ssDAF12 agonist: activators of S. stercoralis DAF-12 nuclear receptor. activation, % at 6.8 µM. 1% of 370,000 active. HEK293 ssDAF-12/GRIP1 lit1-tk-luc reporter, luminescence; % of 3 µM dafachronic acid response;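 active = activation above the mean over all tested compounds plus 3 SD, cut at about 0.9% in these data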
DAX1 conf: NR0B1 (human) inhibition, confirmation. 87% of 2,400 active. HEK293T StAR-promoter luciferase reporter, SF-1/DAX-1 repression. shares compounds with DAX1 inh-1. inhibition, % at 6.8 µM;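 active = inhibition above the average of every tested compound plus 3 SD, cut at about 3.8% in these data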;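 also: active compounds raise luminescence by relieving repression of the StAR reporter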
SF1 AF2mut Luc: nonselective inhibitor or artifact in SF-1 mutant DAX1 counter-screen. inhibition, % at 6.8 µM. AID 652136. 78% of 2,400 active. HEK293 StAR-luciferase, SF-1 AF2 mutant, luminescence. shares compounds with DAX1 inh-1;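 active = inhibition above the mean of all tested compounds plus 3 SD, cut at about 3% in these data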
LXR ag: LXR-beta agonism as hcDAF-12 counter-screen. shares compounds with hcDAF-12 act. HEK293 Gal4-LXR tk-luc reporter, luminescence, 24 h; normalized: DMSO 0%, positive control 100%. activation, % at 6.8 µM. 3,400 tested, under 10 active. AID 743027;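 active = mean percent activation of the reporter above a cutoff set as the average over tested compounds plus their standard deviation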
Target sequence (P55055 whole entry, looked up, the tested form may be a part): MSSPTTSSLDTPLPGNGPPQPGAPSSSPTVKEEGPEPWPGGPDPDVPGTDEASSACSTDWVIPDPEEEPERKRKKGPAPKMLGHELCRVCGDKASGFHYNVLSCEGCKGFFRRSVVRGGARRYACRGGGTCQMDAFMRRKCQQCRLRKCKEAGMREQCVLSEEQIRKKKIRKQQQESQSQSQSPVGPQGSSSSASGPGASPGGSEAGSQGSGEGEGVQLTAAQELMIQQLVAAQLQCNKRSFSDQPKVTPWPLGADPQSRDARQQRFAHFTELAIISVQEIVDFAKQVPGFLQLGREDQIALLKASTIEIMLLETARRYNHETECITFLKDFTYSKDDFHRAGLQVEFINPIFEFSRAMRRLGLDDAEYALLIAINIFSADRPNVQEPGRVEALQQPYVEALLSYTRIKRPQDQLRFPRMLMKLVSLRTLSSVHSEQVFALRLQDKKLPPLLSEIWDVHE
hcDAF12 conf: confirmation of H. contortus DAF-12 agonists; shares compounds with hcDAF-12 act; HEK293 hcDAF-12 lit1-tk-luc reporter, luminescence; % of Δ7-dafachronic acid response; activation, % at 6.8 µM; 61% of 3,400 active; AID 743032;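 active = mean activation across triplicate tests above the threshold derived from the earlier primary screen, cut at about 5.5% in these data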
hgDAF12 ag: confirmation of H. glycines DAF-12 agonists | shares compounds with hgDAF-12 ag | HEK293 GAL4-hgDAF12 luciferase reporter, agonist mode; percent of butyrate response | activation, % at 6.8 µM | 80% of 3,300 active;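 active = mean activation over triplicate wells above the hit cutoff derived from the earlier primary screen, cut at about 11% in these data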
LXR ag 2: counter-screen for DAF-12 agonists: agonists of human LXR-beta; shares compounds with hgDAF-12 ag; HEK293 Gal4-LXR luciferase reporter, 24 h; activation, % at 6.8 µM; 3,300 tested, under 10 active;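 active = mean activation of the triplicate above a set limit carried over from the primary screen, none filed active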
A number is an active result; - = inactive; . = no result given.

SMILES	hcDAF-12 act	hgDAF-12 ag	DAX1 inh-1	DAX1 inh-2	ssDAF12 agonist	DAX1 conf	SF1 AF2mut Luc	LXR ag	hcDAF12 conf	hgDAF12 ag	LXR ag 2
COc1ccccc1C=NN=Cc1ccccc1O	-	-	-	-	-	.	.	.	.	.	.
COc1ccc(N2CCN(CC(=O)Nc3ccc(C)cc3)CC2)cc1	-	-	-	-	-	.	.	.	.	.	.
Cc1cccnc1NC(=O)Cn1nc(-c2ccccc2)oc1=S	-	19	4.9	-	1.0	12	7.5	.	.	17	-
Cc1nc(Nc2nc3ccccc3o2)nc(C)c1C	6.0	14.9	4.6	-	-	14.5	5.8	.	.	16.3	-
CC(C)Nc1ncnc2c1cnn2-c1ccccc1	-	16.8	5.4	-	-	7.2	4.2	.	.	12.2	-
O=C(COc1ccccc1[N+](=O)[O-])Nc1ccc2c(c1)OCO2	9.2	15	6.7	-	-	6.8	4.1	-	5.8	12	-
c1ccc(-c2cc3nc(NCc4cccs4)ccn3n2)cc1	10	12	7.8	.	-	16	8.1	-	6.6	.	.
Cc1cccc(-n2ncc3c(NC(C)C)ncnc32)c1	-	16.7	6.6	-	-	11.4	8.2	.	.	17.9	-
CCSc1ccc(-c2ccc(C)cc2)nn1	11.2	19.9	11.3	-	-	16.9	7.4	-	6.1	16.6	-
Cc1cccc(Nc2nc(-c3ccc(O)c(O)c3)cs2)n1	-	-	-	-	-	.	.	.	.	.	.
CC(C)Oc1cc(O)c2c(=O)c(-c3ccc(O)cc3)coc2c1	7.6	26.0	5.3	-	-	11.3	5.7	-	-	20.1	-
Cc1ccc(-c2noc(COc3ccccc3C)n2)cc1	-	-	-	-	-	.	.	.	.	.	.
Cc1cc(C(=O)CSc2nnc(N)s2)c(C)n1Cc1cccs1	6.7	-	6.2	-	-	16	-	-	-	.	.
COc1ccccc1NC(=O)COC(=O)CCc1ccc(S(=O)(=O)N2CCOCC2)cc1	-	-	-	-	-	.	.	.	.	.	.
Cc1nn(C)c(C(=O)N2CCc3ccccc32)c1Br	-	-	-	-	-	.	.	.	.	.	.
COc1cccc(-c2noc(-c3ccc4c(c3)OCO4)n2)c1	-	17	6.1	4.3	1.8	13	4.0	.	.	17	-
CC(=O)N1CCN(c2ccc(NC(=O)c3ccccc3Cl)cc2)CC1	-	-	-	-	-	.	.	.	.	.	.
Cc1ccc2nc(N3C(=O)C(O)=C(C(=O)c4ccco4)C3c3cccs3)sc2c1 (stereo not drawn)	9.1	13	5.3	-	-	5.9	-	-	-	.	.
c1ccc(-c2noc(-c3ccc4c(c3)OCO4)n2)cc1	6.3	22	5.0	-	1.2	18	7.7	.	.	19	-
Oc1c(/C=N/Nc2cccc3cccnc23)ccc2ccccc12	-	-	-	-	-	.	.	.	.	.	.
Cc1ccc2nc(-c3ccc(NC(=O)COC(=O)c4cncc(Br)c4)cc3)sc2c1	9.5	13	5.7	-	1.6	17	7.5	-	12	.	.
O=[N+]([O-])c1ccc(/C=N/Nc2nc3ccccc3o2)cc1	-	-	-	-	-	.	.	.	.	.	.
